These results are taken from paper PMC7862700, “An all-to-all approach to the identification of sequence-specific readers for epigenetic DNA modifications on cytosine”.

Holding throughout (assay): DAPPL (digital affinity profiling via proximity ligation, sequencing); 10 mM Tris-HCl pH 7.5, 50 mM NaCl, 1 mM DTT, 4% glycerol, room temperature, 30 min; GST-TFs on glutathione beads, 16-mer random dsDNA library, 0.1% formaldehyde crosslink after washing; high values mean tight binding
What all share (conditions): protein: recombinant; tags: N-terminal GST; dsDNA, one strand shown

For one assay, the target named is T1, FLI1 (Homo sapiens, UniProt Q01543 1-452).
T1 sequence: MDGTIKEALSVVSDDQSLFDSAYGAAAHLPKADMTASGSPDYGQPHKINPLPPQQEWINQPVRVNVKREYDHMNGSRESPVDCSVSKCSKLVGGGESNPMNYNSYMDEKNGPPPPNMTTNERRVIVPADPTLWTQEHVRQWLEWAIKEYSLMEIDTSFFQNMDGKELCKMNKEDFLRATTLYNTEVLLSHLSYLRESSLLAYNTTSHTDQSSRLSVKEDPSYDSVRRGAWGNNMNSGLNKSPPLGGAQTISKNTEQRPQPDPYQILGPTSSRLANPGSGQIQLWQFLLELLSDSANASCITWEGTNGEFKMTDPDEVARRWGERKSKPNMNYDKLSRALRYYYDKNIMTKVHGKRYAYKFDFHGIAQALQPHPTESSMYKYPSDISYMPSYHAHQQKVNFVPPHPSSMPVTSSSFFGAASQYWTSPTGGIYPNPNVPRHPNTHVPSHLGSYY
In short, it runs like this:
(§1)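 Each value of binding signal is a hexamer's read frequency for a factor divided by the same hexamer's frequency in the tag-only sample. Barcoded, bead-captured GST fusions of human transcription factors made in yeast were pooled with that sample and incubated with 200 nmole of a random double-stranded 16-mer DNA library in Tris/NaCl/DTT/glycerol buffer at room temperature for 30 min. Washing, 0.1% formaldehyde crosslinking, proximity ligation, PCR and Illumina NextSeq500 sequencing followed.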

For another assay, the target named is T2, ELK1 (Homo sapiens, UniProt P19419 1-428).
T2 sequence: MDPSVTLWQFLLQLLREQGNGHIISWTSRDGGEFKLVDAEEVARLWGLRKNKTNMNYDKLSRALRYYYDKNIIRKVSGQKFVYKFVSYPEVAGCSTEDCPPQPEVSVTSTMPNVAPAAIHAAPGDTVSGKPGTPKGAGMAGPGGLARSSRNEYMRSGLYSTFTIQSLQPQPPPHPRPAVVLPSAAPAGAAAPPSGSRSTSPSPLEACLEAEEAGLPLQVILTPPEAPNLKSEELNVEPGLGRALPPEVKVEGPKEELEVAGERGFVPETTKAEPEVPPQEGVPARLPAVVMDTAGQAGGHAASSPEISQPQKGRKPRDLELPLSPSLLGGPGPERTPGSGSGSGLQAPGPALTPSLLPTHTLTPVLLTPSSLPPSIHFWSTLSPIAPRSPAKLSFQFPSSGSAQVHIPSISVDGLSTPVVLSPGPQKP
An outline of the steps: as §1

The next assay concerns the target T3, GABPA (Homo sapiens, UniProt Q06546 1-454).
T3 sequence: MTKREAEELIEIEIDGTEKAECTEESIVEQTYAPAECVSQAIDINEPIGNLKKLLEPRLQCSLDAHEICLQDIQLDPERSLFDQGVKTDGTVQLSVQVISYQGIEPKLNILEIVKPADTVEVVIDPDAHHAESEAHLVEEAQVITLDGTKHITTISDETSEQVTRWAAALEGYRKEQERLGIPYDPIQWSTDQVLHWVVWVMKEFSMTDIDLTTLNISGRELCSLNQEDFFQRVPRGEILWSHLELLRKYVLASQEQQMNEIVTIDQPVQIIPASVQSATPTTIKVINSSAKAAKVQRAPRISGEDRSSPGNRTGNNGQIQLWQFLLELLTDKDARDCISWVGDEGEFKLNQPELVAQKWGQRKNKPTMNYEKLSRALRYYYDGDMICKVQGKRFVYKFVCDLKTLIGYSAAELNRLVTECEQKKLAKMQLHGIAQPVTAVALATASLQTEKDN
In short, it runs like this: as §1

The target in another assay is T4, ERG (Homo sapiens, UniProt P11308 1-479).
T4 sequence: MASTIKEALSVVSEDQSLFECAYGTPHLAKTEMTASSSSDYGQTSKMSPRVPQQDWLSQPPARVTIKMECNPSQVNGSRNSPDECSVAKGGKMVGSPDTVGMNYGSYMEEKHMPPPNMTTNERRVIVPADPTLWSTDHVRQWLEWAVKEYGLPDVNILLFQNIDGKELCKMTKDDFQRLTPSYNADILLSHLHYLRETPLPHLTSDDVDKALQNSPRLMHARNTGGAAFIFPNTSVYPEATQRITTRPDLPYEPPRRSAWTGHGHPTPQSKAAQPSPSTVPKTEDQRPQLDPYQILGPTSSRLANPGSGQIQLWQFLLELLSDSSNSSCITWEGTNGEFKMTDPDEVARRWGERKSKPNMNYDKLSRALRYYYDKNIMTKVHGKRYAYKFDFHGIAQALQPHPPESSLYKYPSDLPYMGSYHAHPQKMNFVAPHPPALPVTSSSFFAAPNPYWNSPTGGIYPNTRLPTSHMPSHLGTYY
In short, it runs like this: as §1

The target of a further assay is ELF1 (Homo sapiens, UniProt P32519 1-619). An outline of the steps:
as §1

A further assay has as its target SPIB (Homo sapiens, UniProt Q01892 1-262). An outline of the steps: as §1
The next assay concerns the target T5, ELK3 (Homo sapiens, UniProt P41970 1-407).
T5 sequence: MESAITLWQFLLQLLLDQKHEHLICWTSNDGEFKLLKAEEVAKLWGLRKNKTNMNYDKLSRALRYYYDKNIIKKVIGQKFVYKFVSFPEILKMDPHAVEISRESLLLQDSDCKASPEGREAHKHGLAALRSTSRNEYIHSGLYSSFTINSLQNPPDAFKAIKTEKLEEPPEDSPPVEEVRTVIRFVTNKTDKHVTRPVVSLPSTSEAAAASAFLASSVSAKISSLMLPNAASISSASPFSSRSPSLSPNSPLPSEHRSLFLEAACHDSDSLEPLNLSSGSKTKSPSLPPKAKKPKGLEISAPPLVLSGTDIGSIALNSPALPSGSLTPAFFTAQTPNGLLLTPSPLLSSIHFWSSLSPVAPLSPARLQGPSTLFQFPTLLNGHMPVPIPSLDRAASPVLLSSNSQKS
An outline of the steps: as §1

Another assay addresses SPI1 (Homo sapiens, UniProt P17947 1-270). In short, it runs like this:
as §1

Another assay concerns the target T6, EHF (Homo sapiens, UniProt Q9NZC4 1-300).
T6 sequence: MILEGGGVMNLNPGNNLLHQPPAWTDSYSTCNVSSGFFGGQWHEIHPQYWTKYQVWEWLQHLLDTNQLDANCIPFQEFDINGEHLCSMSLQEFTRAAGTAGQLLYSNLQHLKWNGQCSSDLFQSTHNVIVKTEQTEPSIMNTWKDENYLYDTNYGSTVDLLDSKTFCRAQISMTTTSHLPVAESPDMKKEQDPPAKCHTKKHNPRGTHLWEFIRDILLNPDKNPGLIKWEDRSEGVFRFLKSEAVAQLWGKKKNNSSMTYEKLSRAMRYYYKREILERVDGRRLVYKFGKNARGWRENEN
In short, it runs like this: as §1

Chain of ELF1 (P32519 whole entry): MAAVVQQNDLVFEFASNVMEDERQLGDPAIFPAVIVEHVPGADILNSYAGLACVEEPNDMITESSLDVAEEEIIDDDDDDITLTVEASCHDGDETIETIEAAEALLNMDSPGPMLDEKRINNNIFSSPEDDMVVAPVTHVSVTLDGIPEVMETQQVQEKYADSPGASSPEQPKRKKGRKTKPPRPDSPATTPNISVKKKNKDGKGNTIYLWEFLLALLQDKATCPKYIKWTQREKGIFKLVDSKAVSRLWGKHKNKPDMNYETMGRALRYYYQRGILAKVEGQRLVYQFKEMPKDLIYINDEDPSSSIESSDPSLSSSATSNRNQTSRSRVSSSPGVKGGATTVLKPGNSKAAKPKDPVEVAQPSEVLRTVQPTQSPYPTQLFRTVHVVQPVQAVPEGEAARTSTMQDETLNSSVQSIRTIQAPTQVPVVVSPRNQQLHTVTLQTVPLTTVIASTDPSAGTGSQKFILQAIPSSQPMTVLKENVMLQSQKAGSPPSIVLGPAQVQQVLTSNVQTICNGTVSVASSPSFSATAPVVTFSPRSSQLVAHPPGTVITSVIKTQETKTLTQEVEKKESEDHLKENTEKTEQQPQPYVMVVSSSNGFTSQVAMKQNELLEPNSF
Chain of SPIB (Q01892 whole entry): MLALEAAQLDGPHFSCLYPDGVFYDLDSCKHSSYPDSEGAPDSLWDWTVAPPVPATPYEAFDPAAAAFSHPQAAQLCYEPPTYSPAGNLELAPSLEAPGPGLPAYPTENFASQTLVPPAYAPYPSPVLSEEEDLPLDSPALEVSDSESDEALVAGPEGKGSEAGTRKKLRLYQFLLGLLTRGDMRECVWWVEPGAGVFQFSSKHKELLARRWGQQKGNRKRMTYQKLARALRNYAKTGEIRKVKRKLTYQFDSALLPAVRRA

CTCAGG: the binding signal with FLI1 was 1.08 fold enrichment (6-mer frequency, TF over GST control); with ELK1, 1.13 fold enrichment (6-mer frequency, TF over GST control); with GABPA it was 1.02 fold enrichment (6-mer frequency, TF over GST control); with ERG, 1.1 fold enrichment (6-mer frequency, TF over GST control); in the assay with ELF1, 1.08 fold enrichment (6-mer frequency, TF over GST control); in the assay with SPIB, 1.11 fold enrichment (6-mer frequency, TF over GST control). Further, the binding signal with ELK3 was 1.07 fold enrichment (6-mer frequency, TF over GST control).

Consider TATCAA, for which the binding signal is 1.1 fold enrichment (6-mer frequency, TF over GST control) with FLI1; 1.06 fold enrichment (6-mer frequency, TF over GST control) in the assay with ELK1; 1.13 fold enrichment (6-mer frequency, TF over GST control) with GABPA; 1.03 fold enrichment (6-mer frequency, TF over GST control) with ERG; 1.02 fold enrichment (6-mer frequency, TF over GST control) with ELF1; 1.02 fold enrichment (6-mer frequency, TF over GST control) in the assay with SPI1. Further, the binding signal with ELK3 is 1.02 fold enrichment (6-mer frequency, TF over GST control).

On to AGGTTT, for which the binding signal in the assay with FLI1 is 1.02 fold enrichment (6-mer frequency, TF over GST control); in the assay with ELK1 it was 1.04 fold enrichment (6-mer frequency, TF over GST control); with GABPA it was 1.08 fold enrichment (6-mer frequency, TF over GST control); with ERG it was 1.06 fold enrichment (6-mer frequency, TF over GST control); with EHF, 1.07 fold enrichment (6-mer frequency, TF over GST control); with SPI1 it was 1.06 fold enrichment (6-mer frequency, TF over GST control). Besides, the binding signal with SPIB is 1.04 fold enrichment (6-mer frequency, TF over GST control); in the assay with ELK3 it was 1.13 fold enrichment (6-mer frequency, TF over GST control).

CGAGTT: the binding signal with FLI1 is 1.16 fold enrichment (6-mer frequency, TF over GST control); with ELK1 it was 1.1 fold enrichment (6-mer frequency, TF over GST control); in the assay with GABPA, 1.02 fold enrichment (6-mer frequency, TF over GST control); with ELF1, 1.16 fold enrichment (6-mer frequency, TF over GST control); in the assay with EHF, 1.04 fold enrichment (6-mer frequency, TF over GST control); with SPI1 it was 1.09 fold enrichment (6-mer frequency, TF over GST control). The binding signal in the assay with SPIB is 1.07 fold enrichment (6-mer frequency, TF over GST control); with ELK3, 1.14 fold enrichment (6-mer frequency, TF over GST control).

Consider CAAAGC, for which the binding signal in the assay with FLI1 was 1.08 fold enrichment (6-mer frequency, TF over GST control); in the assay with ELK1, 1.02 fold enrichment (6-mer frequency, TF over GST control); with GABPA, 1.16 fold enrichment (6-mer frequency, TF over GST control); with ERG, 1 fold enrichment (6-mer frequency, TF over GST control); in the assay with ELF1, 1.17 fold enrichment (6-mer frequency, TF over GST control); with SPI1 it was 1.03 fold enrichment (6-mer frequency, TF over GST control). Further, the binding signal with SPIB is 1.04 fold enrichment (6-mer frequency, TF over GST control); with ELK3, 1.1 fold enrichment (6-mer frequency, TF over GST control).

With GGCCCT, the binding signal with FLI1 is 1.09 fold enrichment (6-mer frequency, TF over GST control); with ELK1, 1.08 fold enrichment (6-mer frequency, TF over GST control); with GABPA it was 1.11 fold enrichment (6-mer frequency, TF over GST control); in the assay with ERG, 1.1 fold enrichment (6-mer frequency, TF over GST control); with ELF1, 1 fold enrichment (6-mer frequency, TF over GST control); with SPIB, 1.15 fold enrichment (6-mer frequency, TF over GST control).

As for TAACGA, the binding signal with FLI1 was 1.09 fold enrichment (6-mer frequency, TF over GST control); with ELK1 it was 1.04 fold enrichment (6-mer frequency, TF over GST control); with GABPA, 1.07 fold enrichment (6-mer frequency, TF over GST control); in the assay with ERG, 1.08 fold enrichment (6-mer frequency, TF over GST control); in the assay with ELF1 it was 1.03 fold enrichment (6-mer frequency, TF over GST control); in the assay with SPI1, 1.06 fold enrichment (6-mer frequency, TF over GST control). The binding signal with SPIB was 1.1 fold enrichment (6-mer frequency, TF over GST control); with ELK3, 1.03 fold enrichment (6-mer frequency, TF over GST control).

Regarding AAGACT, the binding signal with FLI1 is 1.09 fold enrichment (6-mer frequency, TF over GST control); with ELK1, 1.12 fold enrichment (6-mer frequency, TF over GST control); with GABPA, 1.06 fold enrichment (6-mer frequency, TF over GST control); with ERG, 1.1 fold enrichment (6-mer frequency, TF over GST control); with ELF1, 1.08 fold enrichment (6-mer frequency, TF over GST control); with SPI1, 1.12 fold enrichment (6-mer frequency, TF over GST control). The binding signal with SPIB was 1.08 fold enrichment (6-mer frequency, TF over GST control); in the assay with ELK3 it was 1.14 fold enrichment (6-mer frequency, TF over GST control).

As to TTGGGT, the binding signal with FLI1 is 1.02 fold enrichment (6-mer frequency, TF over GST control); with ELK1 it was 1.13 fold enrichment (6-mer frequency, TF over GST control); in the assay with GABPA it was 1.22 fold enrichment (6-mer frequency, TF over GST control); with ELF1, 1.09 fold enrichment (6-mer frequency, TF over GST control); in the assay with EHF, 1.04 fold enrichment (6-mer frequency, TF over GST control); with SPI1, 1.02 fold enrichment (6-mer frequency, TF over GST control). Also, the binding signal with SPIB was 1.05 fold enrichment (6-mer frequency, TF over GST control); in the assay with ELK3, 1.16 fold enrichment (6-mer frequency, TF over GST control).

Turning to CTATGT, the binding signal with FLI1 was 1.11 fold enrichment (6-mer frequency, TF over GST control); with ELK1 it was 1.11 fold enrichment (6-mer frequency, TF over GST control); in the assay with GABPA, 1.22 fold enrichment (6-mer frequency, TF over GST control); in the assay with ELF1 it was 1.09 fold enrichment (6-mer frequency, TF over GST control); with EHF, 1.03 fold enrichment (6-mer frequency, TF over GST control); with SPI1 it was 1.04 fold enrichment (6-mer frequency, TF over GST control). Further, the binding signal with SPIB was 1.15 fold enrichment (6-mer frequency, TF over GST control).

For the sequence GGCATT, the binding signal with FLI1 is 1.08 fold enrichment (6-mer frequency, TF over GST control); with ELK1 it was 1.05 fold enrichment (6-mer frequency, TF over GST control); with GABPA, 1.04 fold enrichment (6-mer frequency, TF over GST control); with ERG, 1.04 fold enrichment (6-mer frequency, TF over GST control); with EHF, 1.01 fold enrichment (6-mer frequency, TF over GST control); with SPI1 it was 1.05 fold enrichment (6-mer frequency, TF over GST control). Besides, the binding signal in the assay with ELK3 was 1.14 fold enrichment (6-mer frequency, TF over GST control).

In the case of GCAATA, the binding signal with FLI1 was 1.02 fold enrichment (6-mer frequency, TF over GST control); with ELK1, 1.1 fold enrichment (6-mer frequency, TF over GST control); with GABPA, 1.02 fold enrichment (6-mer frequency, TF over GST control); with ELF1 it was 1.05 fold enrichment (6-mer frequency, TF over GST control); with EHF it was 1.07 fold enrichment (6-mer frequency, TF over GST control).
